CYP2C19 act: human CYP2C19 activators, primary screen, biochemical, luminescence | Cytochrome P450 2C19 (Homo sapiens), P33261 | recombinant CYP2C19, luciferin-H EGE luminescence; active compounds read high; 0 = fully inhibited enzyme, 1 = untreated enzyme | activation factor at 5 µM | 96,000 tested, under 10 active | AID 1025, 2008;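 active means activation factor of at least 2 at 5 µM in the primary screen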;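 further: 0 = wells with 2.5 mM tranylcypromine and 1 = vehicle-only wells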
CYP2C9 activ: human CYP2C9 activators, primary screen, biochemical, luminescence; 96,000 compounds, 1.4% hits; recombinant CYP2C9, luciferin-H conversion; active compounds read high; factor 1 = untreated enzyme, 0 = blocked; activation factor at 5 µM;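 active means activation factor of 2 or more for CYP2C9 at a 5 µM dose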;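 further: 0 = sulfaphenazole-blocked wells and 1 = vehicle-only wells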
Target sequence (P11712 whole entry, looked up): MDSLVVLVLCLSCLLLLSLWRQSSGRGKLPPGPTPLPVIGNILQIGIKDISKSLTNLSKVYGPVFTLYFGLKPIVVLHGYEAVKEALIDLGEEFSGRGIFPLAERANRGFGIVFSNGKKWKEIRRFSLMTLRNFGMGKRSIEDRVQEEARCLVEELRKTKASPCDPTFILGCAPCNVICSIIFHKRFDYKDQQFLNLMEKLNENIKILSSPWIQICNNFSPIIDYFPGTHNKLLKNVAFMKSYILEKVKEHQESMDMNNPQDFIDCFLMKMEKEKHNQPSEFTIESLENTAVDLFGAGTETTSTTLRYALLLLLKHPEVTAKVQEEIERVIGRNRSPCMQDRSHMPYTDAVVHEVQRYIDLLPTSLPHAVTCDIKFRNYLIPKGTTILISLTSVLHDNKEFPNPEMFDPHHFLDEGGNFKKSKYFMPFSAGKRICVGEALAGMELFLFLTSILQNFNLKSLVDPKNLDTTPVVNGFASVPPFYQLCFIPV
CYP2C19 inh: blockers of cytochrome P450 2C19 activity – biochemical, luminescence, ADME assay, primary screen; AID 778, 2007; inhibition, % at 5 µM; 96,000 compounds, 21% hits; P33261; CYP2C19 Supersomes, luciferin-H EGE luminescence, 30 min;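 active means CYP2C19 inhibition above a set limit at 5 µM in the primary screen, cut at about 50% in these data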;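 further: plate controls were negative control wells for no effect and 2.5 mM tranylcypromine positive control for full effect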
CYP2C9 inh: blockers of cytochrome P450 2C9 activity – biochemical, luminescence, ADME assay, primary screen; inhibition, % at 5 µM; P11712; 96,000 compounds, 20% hits; CYP2C9 Supersomes, luciferin-H conversion;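 active means blocking of liver enzyme CYP2C9 beyond about 50% at 5 µM, limit read from the data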
Measles CPE: compounds protecting cells from measles virus cytopathic effect, primary screen, measles RdRp inhibitor project, single point, MLSMR library, absorbance; 140,000 compounds, 1.5% hits; protection (pct of control), % at 4 µM; Measles virus-infected cells, CPE protection; in the data active means protection mostly above about 24%, no sharp cut-off; inactive means mostly below about 26%
Starred values were filed as active, the others as inactive; / = no result shown. This is a sample that favours compounds with a hit; in the whole collection about 22% have one here.

SMILES | CYP2C19 act | CYP2C9 activ | CYP2C19 inh | CYP2C9 inh | Measles CPE
Cc1cccc(NC(=O)c2sc3nc(-c4ccccc4)cn3c2C)n1 | 0.5 | 0.3 | 55* | 65* | 6
COc1ccc(C)cc1-n1nnnc1SCc1cc(=O)n2cc(C)ccc2n1 | 0.4 | 0.9 | 61* | 13 | 18
NCCCCCc1nnc(SCc2ccccc2Cl)o1 | 0.3 | 0.8 | 72* | 15 | 3
FC(F)(F)c1cccc(OCCOCCn2cncn2)c1 | 0.1 | 0.7 | 86* | 33 | 24
COc1ccc(Br)cc1CNc1ccc(O)cc1 | 0.3 | 0.7 | 73* | 30 | 9
CSc1nc(C)c(CCOCc2ccccc2)c(=O)[nH]1 | 0.3 | 0.5 | 69* | 49 | 13
CN(C)/C=N/C(=S)Nc1ccc(Br)cc1F | 0.4 | 0.8 | 59* | 23 | 2
CN(Cc1ccccc1)C(=O)CCCn1c(=O)[nH]c2cc(Cl)ccc2c1=O | 0.2 | 1 | 82* | 0 | 2
Cn1c(C(=O)O)c(CC(=O)Nc2ccccc2F)c2ccccc21 | 0.4 | 0.1 | 59* | 93* | 12
CC(C)(C)n1nc2c(c1NC(=O)Cc1cccs1)CSC2 | 0.6 | 0.2 | 38 | 76* | 20
COc1ccc(/C(N)=N/OC(=O)c2cc(-c3ccccc3)nc3ccccc23)cc1 | 0.9 | 0.5 | 8 | 47 | 4
c1ccc(Oc2nc(N3CCOCC3)nc(N3CCOCC3)n2)cc1 | 0.8 | 0.8 | 16 | 25 | 27
COc1ccc(OC)c(C(=O)CSc2nnc(-c3cccnc3)n2C)c1 | 0.3 | 1.1 | 72* | -12 | 15
N#Cc1nc(-c2ccccc2Cl)oc1N1CCCCC1 | 0.1 | 0.2 | 86* | 81* | 3
Cc1ccccc1NC(=O)N(C(C)C)C(C)C | 0.9 | 0.8 | 7 | 16 | 3
Cc1onc(-c2ccccc2Cl)c1C(=O)N1CC(C)OC(C)C1 (centres undefined) | 0.9 | 1.1 | 14 | -6 | 1
COCCN1C(=O)c2ccccc2C(C(=O)N2CCN(c3ccccc3)CC2)C1c1ccc(F)cc1 (centres undefined) | 0.8 | 0.3 | 18 | 71* | 17
CCOC(=O)c1c(NC(=O)c2ccc(C)cc2)sc2c1CC(C)(C)OC2 | 1.1 | 0.8 | -5 | 18 | 13
C=CCSc1nnc(NC(=O)CSc2nc(CCC)cc(=O)[nH]2)s1 | 0.5 | 0.7 | 51* | 34 | 13
O=C(CN1CCOCC1)N/N=C/c1cc2ccccc2nc1Cl | 0.8 | 1 | 19 | 3 | 3
CCSC1=C(C#N)C(c2ccccc2OC)CC(=O)N1 (centres undefined) | / | / | / | / | 2
CCCCNC(=S)Nc1cc([N+](=O)[O-])ccc1C | / | / | / | / | 5
COc1ccc(S(=O)(=O)N(C)CC(=O)N2CCC(C)CC2)cc1Cl | 0.9 | 2.5* | 7 | -155 | 2
Cc1ccc2cc(CN(Cc3ccco3)S(=O)(=O)c3c(C)ccc4nsnc34)c(=O)[nH]c2c1 | 0.5 | 0.1 | 54* | 89* | 9
CCOC(=O)c1oc2cc(O)ccc2c(=O)c1-c1ccccc1OC | 0.9 | 0.7 | 6 | 28 | 5
SMILES | CYP2C19 act | CYP2C9 activ | CYP2C19 inh | CYP2C9 inh | Measles CPE
COc1ccccc1C1C(C(N)=O)=C(C)Nc2nc(-c3ccccc3Cl)nn21 (centres undefined) | 0.7 | 1.1 | 26 | -8 | 21
CC1CCC(NC(=O)COc2ccccc2C(N)=O)CC1 (centres undefined) | 0.8 | 1.1 | 21 | -8 | 1
O=C(c1cc2nc(-c3ccco3)cc(C(F)(F)F)n2n1)N1CCN(c2ccccc2)CC1 | 0.4 | 0.3 | 63* | 72* | 7
COc1ccc(CCNC(=O)C2CCN(c3ccc(N4CCOCC4)nn3)CC2)c(OC)c1 | 0.6 | 0.8 | 41 | 23 | 10
Cc1cc(-c2nn(-c3ccccc3)cc2/C=C2\SC(N)=NC2=O)ccc1OC(C)C | / | / | / | / | 20
CCOC(=O)C1CCCN(C(=O)c2c(-c3ccccc3Cl)noc2C)C1 (centres undefined) | 0.2 | 0.3 | 79* | 69* | 6
CCOc1ccccc1C(=O)NC(C)c1ccc2c(c1)OCO2 (centres undefined) | 0.2 | 1.5 | 80* | -45 | 2
CC(=O)c1c(COC(=O)c2ccncc2)nc2ccccc2[n+]1[O-] | 0.1 | 0.6 | 92* | 35 | 7
COC(=O)c1nc2n(n1)C(c1ccc(OC)c(OC)c1OC)C1=C(CCCC1=O)N2 (centres undefined) | 1.1 | 0.7 | -13 | 28 | 3
COc1ccc(C(=O)Cc2ccc3c(c2)OCO3)c(O)c1 | / | / | / | / | 16
Cc1ccc(N(C(=O)c2csnn2)C(C(=O)NC(C)(C)C)c2ccncc2)cc1 (centres undefined) | 0.8 | 0.9 | 22 | 9 | 34
O=C(Nc1cc(N2CCOCC2)ncn1)Nc1cccc2ccccc12 | 0.9 | 2* | 13 | -102 | 3
Cc1ccc(S(=O)(=O)N2CCN(c3ccc([N+](=O)[O-])c(NCCN4CCOCC4)c3)CC2)cc1 | / | / | / | / | 11
COCc1nnc(NS(=O)(=O)c2ccc(C)cc2)s1 | 1.1 | 0.5 | -7 | 52* | 3
CCN(CC)CCn1c2ccccc2c2cnc(N)c(C#N)c21 | 1 | 1 | -5 | -3 | 11
CCOc1ccccc1NC(=O)COC(=O)CNS(=O)(=O)c1ccc(C)cc1 | / | / | / | / | 15
O=C(NCCCn1ccnc1)c1cc(-c2ccc(Cl)cc2)nc2ccccc12 | 0.1 | 0 | 90* | 98* | 5
Cc1cc([N+](=O)[O-])nn1CCCC(=O)N1CCN(c2ccc(F)cc2)CC1 | / | / | / | / | 7
COc1ccccc1N1CCN(C(=O)CSc2ccccc2)CC1 | 0.6 | 0.5 | 44 | 46 | 2
CCOc1ccc(N2CC(C(=O)Oc3ccccc3)CC2=O)cc1 (centres undefined) | / | / | / | / | 23
CCOc1ccccc1N1CCN(Cc2ccco2)CC1 | 0.5 | 0.8 | 51* | 16 | 8
O=C(CN1C(=O)COc2ccccc21)c1ccc(Cl)cc1 | 0 | 0.1 | 98* | 86* | 4
O=C1CN(C(=O)c2ccco2)C(c2ccccc2)c2cc(Cl)ccc2N1 (centres undefined) | 0.4 | 0.3 | 59* | 71* | 8
Cc1cccc(N2C(=O)C3C4C=CC(C4)C3C2=O)c1 (centres undefined) | 0.7 | 0.9 | 26 | 9 | 8
Cc1nn(C(=O)c2cccc([N+](=O)[O-])c2)c(C)c1Sc1ccccc1 | 0.8 | 0.9 | 21 | 9 | 6
SMILES | CYP2C19 act | CYP2C9 activ | CYP2C19 inh | CYP2C9 inh | Measles CPE
CCN1C(=O)c2cccc3c(S(=O)(=O)N(C(=O)c4cccnc4)c4ccc(OC)cc4)ccc1c23 | / | / | / | / | 10
CCNC(=O)NC(=O)CSc1nc2ccccc2n1CCOC | 0.8 | 0.4 | 22 | 61* | 11
COc1ccccc1NC(CC(=O)c1ccccc1)C(=O)OCC(=O)c1ccc(C)c(C)c1 (centres undefined) | / | / | / | / | 6
O=C(CNc1ccc(C(F)(F)F)cc1[N+](=O)[O-])OCC(=O)c1ccccc1 | 0.6 | 0.4 | 39 | 55* | 3
CC1CCCN(C(=O)CSc2cnc3ccccc3n2)C1 (centres undefined) | 0.5 | 0.9 | 50* | 11 | 69
CCCCNC(=S)N/N=C/c1ccc(OCC(=O)Nc2c(C)cc(C)cc2C)c(OC)c1 | / | / | / | / | 9
Cc1cc2oc(=O)c3c(c2cc1OCc1nn[nH]n1)CCCC3 | 0.9 | 0.6 | 13 | 38 | 3
Cc1cccc(CC(=O)OCn2nnc3ccccc3c2=O)c1 | 0.7 | 1.1 | 33 | -10 | 5

Screening results deposited in PubChem BioAssay by several laboratories.
